# Compounds with a hit are over-represented: about 3.1% of the library has one in this group of screens.
# ASM inhibitor = human S-ASM enzyme inhibition | P17405 | placental ASM, HMU-PC fluorogenic substrate, 60 min | Potency, µM (doses to about 57.5 µM), for inactives: at the highest dose activity change, negative = inhibition, hits mostly inhibitors | 340,000 compounds, 0.006% hits | AID 504937
#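 Human placenta-derived ASM enzyme was preincubated with compound for 10 minutes at room temperature, then given fluorogenic substrate HMU-PC0 (9 uM final) for 60 minutes at 37 °C; a pH 10 stop preceded fluorescence reading at Ex 386/Em 447 nm.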
# TDP1 inh = blocks human tyrosyl-DNA phosphodiesterase 1. Q9NUW8. recombinant TDP1, AlphaScreen DNA substrate cleavage. Potency, µM (series often up to 130 µM), for inactives: top-dose activity change, negative = inhibition, actives largely listed as inhibitors. 350,000 compounds, 0.28% hits. AID 485290; further: on the % scale 0 is the no-effect control and ±100 the full control effect; nearly all actives have a fitted effect of over 40% in size
#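 Recombinant human Tdp1 (E. coli-expressed, 1 nM final) preincubated with compounds 15 min at room temperature, then 5'-biotin/3'-phosphotyrosine-FITC DNA substrate (15 nM final) added for 5 min. AlphaScreen beads (10 ug/ml final) added 10 min; cleavage lowers signal.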
# PLK1 PBD inh = PLK1 (human) polo-box domain binding inhibition; Potency, µM, inactives show max response, negative = inhibition, hits mostly inhibitors; 360,000 compounds, 2.8% hits; Plk1 PBD binding of FITC phosphopeptide, fluorescence polarization; further: series mostly up to about 57 µM; on the % scale 0 is the no-effect control and ±100 the full control effect; nearly all actives have a fitted effect of over 65% in size
# VDR inhibitor = inhibitors of human vitamin D receptor; AID 504847; 400,000 compounds, 0.93% hits; VDR-SRC2-3 peptide fluorescence polarization, 2 h; Potency, µM, without a hit: max response, negative = inhibition, usual class: inhibitors; further: on the % scale 0 is the no-effect control and ±100 the full control effect
#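 Fluorescence polarization assay measuring small-molecule disruption of VDR binding to the coregulator peptide SRC2-3. Compounds were pin-transferred (23 nl) into the reagent mix and incubated 2 h at room temperature before reading.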
# Pin1 inhibitor = human Pin1 inhibition. Potency, µM (highest dose often 115 µM), inactives show at the highest dose activity, negative = inhibition, actives largely listed as inhibitors. Pin1 FP peptide displacement, HiFluor488, 10 min. Q13526. AID 504891. 390,000 compounds, 0.009% hits; active means well fitted inhibition curve with a large enough effect in the polarisation, with a control signal flat, not every such curve was filed as active; inconclusive means small, poorly fitted or top-dose-only effect, or effect the other way, or a change in a side signal; inactive means no such curve, though single readings can be large or run the other way; the % refers to the polarisation; further: on the % scale 0 is the no-effect control and ±100 the full control effect
# Target sequence (Q13526 whole entry, looked up): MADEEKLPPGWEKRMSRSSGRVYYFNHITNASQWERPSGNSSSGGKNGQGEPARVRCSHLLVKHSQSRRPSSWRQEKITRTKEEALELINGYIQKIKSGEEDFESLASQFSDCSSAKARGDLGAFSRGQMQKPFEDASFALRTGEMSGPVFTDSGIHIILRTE
# Tb PFK block = inhibitors of T. brucei phosphofructokinase; O15648; T. brucei PFK, ADP-Glo luminescence; Potency, µM (doses to about 57.5 µM), without a hit: top-dose activity, negative = inhibition, actives largely listed as inhibitors; 330,000 compounds, 0.17% hits; AID 485367;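 further: 0% = uninhibited 1x PFK enzyme wells and -100% = no-enzyme wells; nearly all actives have a fitted effect of over 60% in size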
# Target sequence (O15648 whole entry, looked up): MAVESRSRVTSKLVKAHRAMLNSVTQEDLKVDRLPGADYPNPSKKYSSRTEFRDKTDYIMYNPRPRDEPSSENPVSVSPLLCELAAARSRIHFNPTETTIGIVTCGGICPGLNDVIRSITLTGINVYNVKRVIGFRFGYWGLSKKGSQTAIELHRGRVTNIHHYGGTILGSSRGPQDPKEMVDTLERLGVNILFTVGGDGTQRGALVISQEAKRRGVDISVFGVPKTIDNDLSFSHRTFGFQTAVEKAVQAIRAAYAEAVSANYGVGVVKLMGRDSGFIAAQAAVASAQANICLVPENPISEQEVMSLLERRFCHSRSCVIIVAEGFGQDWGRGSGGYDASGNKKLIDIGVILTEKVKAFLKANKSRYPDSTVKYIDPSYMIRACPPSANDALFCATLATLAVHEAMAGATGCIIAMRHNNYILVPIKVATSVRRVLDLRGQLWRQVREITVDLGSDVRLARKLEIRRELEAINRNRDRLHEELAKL
#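 ADP-Glo luminescence quantified ADP after 45 min at room temperature, with 1.25 nM T. brucei PFK, 0.1 mM ATP and 0.5 mM fructose-6-phosphate in pH 8.0 TEA buffer. qHTS titrations up to 57 µM; curves classified by quality.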
# Numbers without * were called inactive; u = inconclusive; x = no result shown. Unless noted, the call rests on the fitted dose curve; in most records, active means well fitted curve in the direction sought with a large enough effect; inconclusive means small, poorly fitted or top-dose-only effect, or another doubt; inactive means no such curve, though single readings can be large; an effect the other way counts as inactive or inconclusive. Potency means the concentration at half of the fitted maximal effect.
SMILES,ASM inhibitor,TDP1 inh,PLK1 PBD inh,VDR inhibitor,Pin1 inhibitor,Tb PFK block
O=C(CC(C(=O)O)c1cccc(Cl)c1)c1ccccc1 (stereo unspecified),7%,x,4%,-1%,1%,-5%
COc1ccc(-c2nc3ccc(NC(=O)CO)cc3c(=O)n2Cc2cccc(Cl)c2)cc1COc1ccc(NC(C)=O)cc1,x,-10%,x,-15%,1%,x
CCOC(=O)N1CCN(C(=O)C2CCN(C(=O)c3ccccc3C)CC2)CC1,-1%,x,3.4µM*,22µM*,-3%,x
CCc1nnc(NC(=O)c2ccc(S(=O)(=O)N(C)c3ccccc3)cc2)o1,2%,10%,30µM*,-21%,-1%,1%
Cc1ccc2c(c1)N(C(=O)N1CCC(C(=O)NCc3ccccc3C)CC1)CC(C)O2 (stereo unspecified),x,4%,x,12%,-8%,x
Cc1ccc(NS(=O)(=O)c2ccc(N3CCCC3=O)cc2)cc1C,x,0%,x,x,2%,x
CCOC(=O)C1CCN(C(c2cc(OC)c(OC)c(OC)c2)c2sc3nc(C)nn3c2O)CC1 (stereo unspecified),3%,0%,1%,12%,1%,-6%
O=C(NCCCc1nc2ccccc2n1CCOc1ccccc1)C1CCCCC1,x,0%,x,-7%,30%,x
CCOC(=O)c1sc(=S)n(C)c1NC(=O)c1ccccc1Cl,-2%,3%,12µM*,u,0%,-4%
O=C1NC(=S)S/C1=C\c1ccc(SCc2ccco2)o1,-3%,x,3µM*,45µM*,u,-27%
COC(=O)c1ccc(CSc2nnc(N)s2)cc1,2%,3%,-3%,13%,-2%,2%
Cc1cc(C)cc(NC2=C(N)C(=O)c3ccccc3C2=O)c1,-8%,x,-2%,89µM*,-7%,1%
COc1ccccc1Nc1nc2c(s1)CCC2,0%,-1%,27µM*,-18%,-3%,1%
CN(C)c1ccc(C=Nc2ccccc2)cc1,-3%,3%,-8%,-2%,9%,1%
COc1ccc(-c2nnc3n2N=C(c2ccccc2OC)CS3)cc1,x,7%,x,x,5%,x
O=S(=O)(NCCCN1CCOCC1)c1ccc(Cl)s1,1%,2%,8.4µM*,u,-4%,-2%
NCCCCNc1ncnc2ccc(-c3ccc4c(c3)OCO4)cc12,x,x,x,x,2%,x
Nc1nc(Cl)nc2c1ncn2C1OC(CO)C(O)C1F (stereo unspecified),x,4%,x,0%,x,x
COc1ccccc1N1C(=O)C(Cl)=C(Nc2ccccc2O)C1=O,-1%,8%,6.7µM*,u,u,-21%
CCn1cnc2c(Nc3ccc(Cc4cccnc4)cc3)nc(C#N)nc21,x,2%,x,x,1%,x
O=C(N/N=C/c1cc2c3c(c1O)CCCN3CCC2)c1ccccc1O,48%,13%,-10%,-17%,u,27%
CC(CN1CCN(CC(C)C(=O)c2ccccc2)CC1)C(=O)c1ccccc1 (stereo unspecified),0%,x,3%,-3%,2%,x
O=C1C=CC(=O)c2c(O)c(CO)c(CO)c(O)c21,-12%,x,9.5µM*,u,x,x
COc1ccccc1/C=C1/C(=O)ON=C1C,0%,x,4.7µM*,50µM*,-2%,-5%
O=C(CSc1ccc(Cl)cc1)NC(=O)NCc1ccco1,-4%,2%,3µM*,u,13%,-15%
SMILES,ASM inhibitor,TDP1 inh,PLK1 PBD inh,VDR inhibitor,Pin1 inhibitor,Tb PFK block
COc1ccc(S(=O)(=O)N2CCC(C(=O)N3CCCC3)CC2)cc1,3%,4%,-2%,12%,2%,1%
CC(=O)Nc1cc(O)c2nonc2c1O,x,0%,x,4.5µM*,x,x
COc1ccc(C(=O)N(Cc2sccc2C)C2CCS(=O)(=O)C2)cc1Cl (stereo unspecified),x,9%,x,14%,-2%,x
CCNC1=C(Cl)C(=O)c2ccccc2C1=O,-9%,6%,-4%,-9%,-5%,7%
CCOC(=O)C1Nc2ccc(Br)cc2C2C=CCC12 (stereo unspecified),-2%,x,u,u,-23%,-3%
Cc1ccc(C(=O)NCc2ccc3c(c2)CCN3C(=O)c2ccc(C)cc2)cc1,x,1%,x,10%,u,x
Cc1ccccc1OCC(=O)Nc1ccc(S(=O)(=O)N(Cc2ccccc2)c2ccccc2)cc1,x,-3%,x,-8%,16%,x
Cc1nnc(C)n1/N=C/c1cccn1C,2%,7%,3µM*,-16%,-8%,0%
COc1cc(OC)cc(N2C(=O)N(Cc3ccc(C(C)(C)C)cc3)c3ccccc3S2(=O)=O)c1,x,3%,x,21%,16%,x
Cc1ccc(S(=O)(=O)N2CCN=C2SCc2ccccc2)cc1,-2%,3%,30µM*,-26%,u,-4%
COc1ccc(NC(=O)CNS(=O)(=O)c2cccc3nonc23)c(OC)c1,1%,3%,30µM*,3%,2%,19%
O=C(/C=C/c1cccs1)c1ccc(Br)cc1,-1%,2%,-16%,50µM*,-3%,1%
Cc1ccc(NC(=S)N(CCCN2CCN(C)CC2)Cc2cccs2)cc1,-1%,6%,-5%,-12%,-10%,4%
O=C1N=C(N2CCCC2C(=O)O)S/C1=C\c1ccco1 (stereo unspecified),1%,x,3.4µM*,u,u,21%
Cn1c(=O)c2c(ncn2CC(=O)Nc2cccc(S(=O)(=O)Nc3ccccc3F)c2)n(C)c1=O,6%,-2%,30µM*,-20%,2%,0%
N#CCc1ccc(Oc2ncccn2)cc1,-2%,x,17µM*,u,-9%,-8%
COc1ccc(C(C[N+](=O)[O-])C2(c3ccc(OC)c(OC)c3)C(=O)c3ccccc3C2=O)cc1 (stereo unspecified),6%,11%,-10%,32µM*,0%,u
CN(C(=O)COC(=O)c1ccc(=O)n(Cc2ccccc2)n1)c1ccccc1,7%,-5%,17µM*,u,-1%,-1%
N=C1N(c2ccccc2)C(=S)C(=Nc2ccccc2)N1c1ccccc1,-3%,x,27µM*,8.9µM*,-10%,x
CCc1ccc(NC(=O)c2cc(=O)c3ccc(C)c(C)c3o2)cc1,x,0%,x,7%,6%,x
CCC(C)NC(=O)c1cc(C)no1 (stereo unspecified),6%,3%,30µM*,11%,-13%,0%

# Assay outcomes deposited in PubChem BioAssay by National Center for Advancing Translational Sciences (NCATS).
